Data on 40 compounds can be found in PubChem BioAssay (NCATS).

Structures are written as SMILES. Records with an inconclusive call do not appear. Values without a mark were called inactive. Active and inactive are the calls of the source. Calls come from the whole dose curve; as a rule, active = well fitted cell-killing curve with a large enough effect; inconclusive = small, poorly fitted or top-dose-only effect; inactive = flat fitted curve, though single readings scatter.
Potency is the fitted concentration of half-maximal effect.

The assay can be described thus: Quantitative highthroughput screen to assess conditional lethalithy of NOMO1 cells grown in RPMI1640 with dialyzed fetal bovine serum (RPMI+ds) (AID 1963877). Note: nearly all actives have a fitted effect of over 30% in size. Conditions: NOMO1 in RPMI+dialyzed FBS viability, ATP luminescence, 48 h; series mostly up to 45.8 µM; viability: at the top concentration. The source says: Assay Provider: Jason Cantor Ph.D.
Department of Biochemistry
University of Wisconsin-Madison, Madison, WI, USA
Chemical screening studies have identified drug sensitivities across hundreds of cancer cell lines but most putative therapeutics fail to translate. Discovery and development of drug candidates in models that more accurately reflect nutrient levels in human blood is a major challenge. Here we performed high-throughput screens in conventional versus Human Plasma-Like Medium (HPLM) to identify compounds that were "missed" when screening using the artificial culture condition. Sets of conditional anticancer compounds spanned phases of clinical development and included non-oncology drugs were assessed. […] We also traced conditional phenotypes for several chemotherapeutics to availability of HPLM-specific metabolites and confirmed others for compounds whose reported targets are encoded by nonessential genes. Our findings establish generalizable strategies for exploiting conditional lethality in HPLM to reveal therapeutic candidates and mechanisms of action in cancer cells.
Described herein are the results of each viability screens against three cell lines: NOMO1 (an acute myeloid leukemia cell line); P12-Ichikawa (a T-cell acute lymphoblastic leukemia); and SEM (a B-cell ALL). Each assay was screened using 3 different cell culture media: homemade human plasma-Like medium with 10% dialyzed fetal bovine serum (HPLM+ds); RPMI1640 with 10% untreated FBS and 5mM glucose (RPMI+s); and RPMI1640 with 10% dialyzed fetal bovine serum and 5 mM glucose (RPMI+ds).
PROTOCOL TABLE (as described by Inglese J, Shamu CE and Guy RK. 2007)
SEQUENCE No. (e.g., 1, 2, 3, etc.); […] (e.g., Cells, Incubation, Reagent, etc.); VALUE and DESCRIPTION.
1; Cells; 5 uL; white, solid bottom 1536-well Greiner assay plate.
2; Compounds; 23 nL; Kalypsis pin tool (Wako USA) equipped with a 1536-well pin head to transfer to the assay plates.
3; Incubation; 48 hours; 37C incubation.
4; Reagent; 3 uL; CellTiter Glo (Promega).
5; Incubation; 5 min, room temperature
6; Detection; Luminescence, Viewlux PerkinElmer.
NOTES (numbers refer to Sequence numbers above)
1. Briefly, 5 ul of cell reagent was dispensed using a Multidrop Combi Dispenser. The NOMO1 and SEM cells were plated at 500 cells/well and the P12-Ichikawa line at 1000 cells/well.
2. After seeding the cells, 23 nL of MIPE 4.1 library compounds (in DMSO) were added to each plate using a Kalypsys 1536 Pintool dispenser. Bortezomib at final concentration of […] and DMSO were added to each plate as positive and negative controls respectively. For each screen, MIPE 4.1 compounds were added over an eleven-point concentration range […] in 3-fold dilutions.
3. Each plate was covered with a stainless steel gasketed lid to prevent evaporation and incubated for 48 hour at 37C, 95% relative humidity, and 5% CO2.
4-5. Three microliter CellTilter-GloTM luminescent substrate mix (Promega) reagent was added to the assay plate and incubated at room temperature for 5 min.
6. The luminescence signal was measured using a ViewLux (PerkinElmer) multiplate reader with a 2 second exposure time per plate. Data for each compound were normalized as percent viability such that measurements for DMSO and the empty well controls in each plate were defined as 100% and 0%, respectively.
In the case of `CC(C)[C@]12O[C@@H]1[C@@H]1O[C@]13[C@]1(O[C@H]1C[C@@H]1C4=C(CC[C@@]13C)C(=O)OC4)[C@H]2O`, the Potency is 1.2 nM (active).

On to `CC1=NN=C(c2ccc(N)cc2)c2cc3c(cc2C1)OCO3`, for which the viability (usually a read-out of living cells in per cent, often relative to untreated cells) was 90%.

On to `C[C@]12COC(=O)C[C@@H]1CC[C@@H]1[C@H]2CC[C@@]2(C)[C@H]1CC[C@]2(C)O`, for which the “viability” value is 92.6%.

As to `CC(C)(C)[C@]1(O)C[C@@H]2OC(=O)C[C@@]23C(=O)O[C@@H]2OC(=O)[C@H](O)C213` (stereo not given in full), the “viability” value was 95%.

As for `CN(C)CCN(C)CCc1ccc(Cl)c(Cl)c1`, the “viability” value was 91.1%.

With `O=C(Oc1ccc([N+](=O)[O-])cc1)N1CCC(C(O)(c2ccc3c(c2)OCO3)c2ccc3c(c2)OCO3)CC1`, the “viability” value is 87.7%.

Turning to `CN(C)CCc1ccc(O)cc1`, the “viability” value was 95.5%.

On to `C=C[C@@H]1CN2CCC1C[C@@H]2[C@@H](O)c1ccnc2ccccc12` (stereo not given in full), for which the “viability” value is 87.9%.

In the case of `CC=C(C)C(=O)O[C@H]1C(C)=C2[C@@H]3OC(=O)[C@@](C)(O)[C@@]3(O)[C@@H](OC(=O)CCC)C[C@](C)(OC(C)=O)[C@@H]2[C@@H]1OC(=O)CCCCCCC`, the Potency is 66.2 nM (active).

With `CN1CCN(C(=O)O[C@H]2c3nccnc3C(=O)N2c2ccc(Cl)cn2)CC1`, the “viability” value was 94.6%.

Consider `CC(=CCCC1=CCC(C2=CC(=O)OC2O)OC1O)CCC1=C(C)CCCC1(C)C` (stereo not given), for which the “viability” value was 92.6%.

For the compound `C#C[C@]1(O)C=C[C@@H]2[C@@H]3CCC4=CC(=O)CC[C@@H]4[C@H]3CC[C@@]21CC`, the “viability” value is 99.5%.

Regarding `CC(N[C@H]1C[C@H]1c1ccccc1)c1ccc2c(c1)OCCO2` (stereo not given in full), the “viability” value was 104%.

In the case of `C[C@@H]1O[C@@H](O[C@@H]2C=C3CC[C@@H]4[C@@H](CC[C@]5(C)[C@H](c6ccc(=O)oc6)CC[C@@]45O)[C@@]3(C)CC2)[C@H](O)[C@H](O)[C@H]1O`, the Potency was 46.9 nM (active).

As for `CC[C@@]1(O)C(=O)OCc2c1cc1n(c2=O)Cc2cc3ccccc3nc2-1`, the Potency was 66.2 nM (active).

As to `NCC1(CC(=O)O)CCCCC1`, the “viability” value is 90.5%.

On to `CNC(=O)c1ccc(N2C(=S)N(c3ccc(C#N)c(C(F)(F)F)c3)C(=O)C23CCC3)cc1F`, for which the “viability” value was 104%.

Turning to `CCOc1ccccc1-n1c(C(C)N2CCN(C(=O)COc3ccc(Cl)cc3)CC2)nc2ccccc2c1=O` (stereo not given), the Potency was 2630 nM (active).

With `Cc1ccccc1-n1c(Cn2ncc3c(N)ncnc32)nc2cccc(C)c2c1=O`, the Potency was 833 nM (active).

`Cc1cccc(C)c1NC(=O)CN1CCCC1=O`: the “viability” value was 112%.

For `O=S(=O)(F)Cc1ccccc1`, the “viability” value is 82.3%.

In the case of `CC1=C(O)C(=O)C=C2C1=CC=C1[C@@]2(C)CC[C@@]2(C)[C@@H]3C[C@](C)(C(=O)O)CC[C@]3(C)CC[C@]12C`, the Potency is 2640 nM (active).

As for `Cn1c(CCCC(=O)O)nc2cc(N(CCCl)CCCl)ccc21`, the “viability” value was 98.7%.

In the case of `O=c1[nH]c2ccccc2n1CCCN1CCC(n2c(=O)[nH]c3cc(Cl)ccc32)CC1`, the “viability” value was 85.8%.

For `NC1CC1c1ccccc1` (stereo not given), the “viability” value was 99.8%.

Take `COc1ccc(CC2NCCc3cc(OC)c(OC)cc32)cc1OC` (stereo not given): the “viability” value was 95.2%.

In the case of `Clc1ccccc1C(c1ccccc1)(c1ccccc1)n1cccn1`, the “viability” value was 105%.

Consider `Cc1[nH]nc2ccc(-c3cncc(OC[C@@H](N)Cc4c[nH]c5ccccc45)c3)cc12`, for which the Potency was 743 nM (active).

As to `COC1(CS(=O)c2ccccc2)CCN(CCc2c[nH]c3ccc(F)cc23)CC1` (stereo not given), the “viability” value is 91.9%.

Regarding `Fc1ccc(C(OCCN2CCN(CCCc3ccccc3)CC2)c2ccc(F)cc2)cc1`, the Potency was 20900 nM (active).

For the compound `CN1CCN(c2ccc([N+](=O)[O-])c3no[n+]([O-])c23)CC1`, the “viability” value is 80.1%.

Take `C[C@](O)(COc1ccc(C#N)cc1)C(=O)Nc1ccc(C#N)c(C(F)(F)F)c1`: the “viability” value was 89.6%.

For the compound `C[C@]12CC[C@H]3[C@@H](CCC4=CC(=O)CC[C@@]43C)[C@H]1CC[C@H]2OC(=O)CCC1CCCC1`, the “viability” value is 100%.

Regarding `C[C@@]12OC(=O)[C@]1([C@@H](O)[C@@H]1C=CCCC1)NC(=O)[C@H]2CCCl`, the Potency was 209 nM (active).

In the case of `C=C[C@@H]1CN2CCC1C[C@H]2[C@H](O)c1ccnc2ccccc12` (stereo not given in full), the Potency is 18700 nM (active).

Take `C[C@@H]1[C@H](O)[C@@H](C)C=CC=CCCC=CC=CC=CC=C[C@H](O[C@H]2O[C@@H](C)[C@H](O)[C@@H](N)[C@@H]2O)CC2O[C@](O)(C[C@@H](O)[C@H](O)CC[C@@H](O)C[C@@H](O)C[C@@H](O)CC(=O)O[C@H]1C)C[C@H](O)[C@H]2C(=O)O`: the “viability” value was 88.5%.

In the case of `CCOC(=O)c1cncn1[C@H](C)c1ccccc1`, the “viability” value was 103%.

As for `O=C(Oc1ccc([N+](=O)[O-])cc1)N1CCN(Cc2cccc(Oc3ccccc3)c2)CC1`, the “viability” value was 97.4%.

For `CNCC(O)c1ccc(O)cc1` (stereo not given), the “viability” value is 94.7%.

`C[C@](O)(CS(=O)(=O)c1ccc(F)cc1)C(=O)Nc1ccc(C#N)c(C(F)(F)F)c1`: the “viability” value is 101%.
